Screening data (PubChem BioAssay)
4MU fluor = compounds fluorescent in 4-MU spectral region | compound autofluorescence, 340/450 nm, 4-MU equivalents; hits give high values | max dye-equivalent concentration, M | 59,000 compounds, 11% hits | AID 589; in the data active = max dye-equivalent concentration above about 10 nM; inconclusive = mostly about 1.1 nM to 9.6 nM
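Compounds in 100 mM Tris, pH 8.0, sat 15 min at room temperature before fluorescence was read at 340 nm excitation/450 nm emission; a per-plate six-point 4-MU standard curve converted signals to dye-equivalent concentration at each compound concentration.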
A350 fluor = compound fluoresces in the Alexa 350 spectral region; max dye-equivalent concentration, M; Compound autofluorescence, 340/450 nm, Alexa 350 dye-equivalents; hits give high values; 59,000 compounds, 11% hits; in the data active = max dye-equivalent concentration above about 10 nM; inconclusive = mostly about 1.1 nM to 9.6 nM
CRE-bla Fsk = CRE-bla signaling modulation under forskolin stimulation. CHO CRE-bla reporter (cAMP response element driving beta-lactamase), forskolin EC10, beta-lactamase ratio. 71,000 compounds, 2.5% hits. Potency, µM (top dose mostly 38.2 µM), most hits filed as activators; active = well fitted activation curve with a large enough effect in the signal ratio, with a control signal flat, not every such curve was filed as active; inconclusive = small, poorly fitted or top-dose-only effect, or effect the other way, or a change in a side signal; the % refers to the signal ratio
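AC50 values, positive or negative, reflect shifts in EC10 NKH 477-induced CRE-bla reporter activity in CHO cells. Incubation lasted 3 h at 37 °C before CCF4 substrate (2 h, room temperature) and ratiometric 460/530 nm reading.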
HADH2 inh = blocks human hydroxyacyl-CoA dehydrogenase type II | Potency, µM (titrated, usually from 57.1 µM), hits mostly inhibitors | Q99714 | AID 886 | recombinant HADH2, NADH fluorescence, beta-hydroxybutyryl-CoA | 73,000 compounds, 3.4% hits; note: nearly all actives have a fitted effect of over 60% in size
Target sequence (Q99714 whole entry, looked up, one chain of several): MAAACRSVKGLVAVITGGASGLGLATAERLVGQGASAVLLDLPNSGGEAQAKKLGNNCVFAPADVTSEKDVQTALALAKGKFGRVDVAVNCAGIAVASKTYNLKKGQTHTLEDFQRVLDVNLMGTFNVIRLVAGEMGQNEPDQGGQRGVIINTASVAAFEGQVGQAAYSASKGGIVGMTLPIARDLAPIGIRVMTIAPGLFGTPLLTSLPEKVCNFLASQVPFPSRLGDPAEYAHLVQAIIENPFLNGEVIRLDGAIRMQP
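NADH fluorescence (ex 360/em 450 nm) read every 30 s for 4 min; activity taken as last-minus-first time point difference. Enzyme 20 nM, NAD+ 1 mM, beta-hydroxybutyryl-CoA 90 uM, pH 9.0 Tris buffer.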
AID923 = qHTS Assay for Allosteric/Competitive Inhibitors of Caspase-1: Spectroscopic Profiling in AFC Spectral Region | compound fluorescence, AFC spectral region (405/520 nm) | Potency, µM (series often up to 57.5 µM), hits mostly activators | 75,000 compounds, 1.1% hits
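Compound autofluorescence profiled at 405 nm ex/520 nm em during kinetic caspase 1 run (50 nM enzyme, 5 uM Ac-WEHD-AFC, HEPES pH 7.5, 10 mM DTT). Titration up to 57 uM; baseline from regression intercept, normalized to AFC standard curve.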
HSD17B inhib = inhibitors of human HSD17B10 dehydrogenase; AID 893; Potency, µM (doses to about 57.1 µM), usual class: inhibitors; Q99714; 75,000 compounds, 7.6% hits; recombinant HSD17B10, NADH fluorescence kinetic;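 note: the protocol describes HADH2 (HSD17B10) and not the HSD17B4 of the title; nearly all actives have a fitted effect of over 70% in size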
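Enzyme plus compound, 15 min room temperature; substrate mix added (NAD+ 1 mM, beta-hydroxybutyryl-CoA 90 uM final); plates read kinetically for NADH fluorescence. HADH2 was His-tagged, E. coli-derived, 20 nM.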
A number is an active result; [ ] = remark or other dose. Most compounds without a hit are left out; they make up all but 14% or so of the library. Unless noted, calls come from the whole dose curve; as a rule, active = well fitted curve in the direction sought with a large enough effect; inconclusive = small, poorly fitted or top-dose-only effect, or another doubt; inactive = no such curve, though single readings can be large; an effect the other way counts as inactive or inconclusive.

N#Cc1nc(-c2cccs2)oc1NCC1CCCO1 (stereo unspecified) was read as 4MU fluor 2.8e-06M, A350 fluor 3.6e-06M, CRE-bla Fsk inactive, HADH2 inh 5µM, AID923 inactive and HSD17B inhib 32µM.
For COc1ccc(-c2nc(C#N)c(NCC3CCCO3)o2)cc1 (stereo unspecified) the results were 4MU fluor inconclusive, A350 fluor 1.2e-08M, CRE-bla Fsk inactive, HADH2 inh 32µM, AID923 inactive and HSD17B inhib 25µM.
CCCCN1CN(S(=O)(=O)c2cccs2)c2nc3ccccc3nc21 was read as 4MU fluor 1.6e-08M, A350 fluor 2.2e-08M, CRE-bla Fsk inconclusive, HADH2 inh inactive, AID923 inactive and HSD17B inhib inconclusive.
`CS(=O)(=O)N(CC(=O)O)Cc1ccccc1` gave 4MU fluor inactive, A350 fluor inactive, CRE-bla Fsk inactive[7.6 µM], HADH2 inh inactive[11.4 µM], AID923 inactive[11.5 µM] and HSD17B inhib inactive[11.4 µM].
CCCn1c(-c2ccc(F)cc2)nc2c(NCCN3CCCCC3)nc(C)nc21 was read as CRE-bla Fsk inactive, HADH2 inh inactive, AID923 inactive and HSD17B inhib 32µM.
`CCOC(=O)c1sc(-c2ccccc2)cc1N` gave 4MU fluor 2.1e-08M, A350 fluor 2.1e-08M, CRE-bla Fsk inactive, HADH2 inh inactive, AID923 inactive and HSD17B inhib inconclusive.
Screening COc1ccc(-c2ccc(-c3noc(-c4ccccc4C)n3)c(OC)n2)cc1 returned 4MU fluor 8.8e-08M, A350 fluor 1.1e-07M, CRE-bla Fsk inconclusive, HADH2 inh inactive, AID923 inactive and HSD17B inhib 10µM.
Screening COCC(=O)O returned CRE-bla Fsk inactive, HADH2 inh inactive, AID923 inactive and HSD17B inhib inactive.
For CCN1C(=O)[C@@H]2[C@H](C1=O)[C@@H]1C[C@H]3C(=O)N(CC)C(=O)[C@H]3[C@@H]3C1=C(C(=O)N1C(=O)O/C(=N\CC4CC4)[C@]31C)[C@@H]2C the results were AID923 inactive and HSD17B inhib inactive.
`N#Cc1cccc(NC(=O)N2CCCC3(CCN(C(=O)c4cccc(F)c4)CC3)C2)c1` gave 4MU fluor inactive, A350 fluor inactive, CRE-bla Fsk inactive, HADH2 inh inactive, AID923 inactive and HSD17B inhib inactive.
`COc1ccc(-c2cc(=O)c3c(O)cc(O[C@H]4OC(COC5OC(C)C(O)C(O)[C@H]5O)C(O)C(O)C4O)cc3o2)cc1O` (stereo partly specified) gave AID923 inactive and HSD17B inhib inactive.
Screening COc1ccc([C@@H]2[C@H]3CN(C(C)=O)CC=C3C(C#N)=C(N)C2(C#N)C#N)c2ccccc12 returned 4MU fluor inconclusive, A350 fluor inconclusive, CRE-bla Fsk inconclusive, HADH2 inh inactive, AID923 inactive and HSD17B inhib inconclusive.
`Cc1[nH]nc2c1C(c1ccccc1)C1=C(CC(C)(C)CC1=O)N2` (stereo unspecified) gave 4MU fluor 1.6e-07M, A350 fluor 1.5e-07M, CRE-bla Fsk inconclusive, HADH2 inh inconclusive, AID923 inactive and HSD17B inhib 25µM.
For Cc1ccc(-n2ncc3c(=O)n(CC(=O)N4CCCCCC4)cnc32)cc1 the results were 4MU fluor inconclusive, A350 fluor inconclusive, CRE-bla Fsk inconclusive, HADH2 inh inactive, AID923 inactive and HSD17B inhib 32µM.
CCCn1c(-c2ccc(F)cc2)nc2c(NCCCN3CCOCC3)nc(C)nc21 was read as CRE-bla Fsk inactive, HADH2 inh inconclusive, AID923 inactive and HSD17B inhib 20µM.
CNc1ncncc1-c1ccccc1OC was read as 4MU fluor inactive, A350 fluor inactive, CRE-bla Fsk inactive, HADH2 inh inconclusive, AID923 inactive and HSD17B inhib inactive.
Screening C1COC1 returned CRE-bla Fsk inactive, HADH2 inh inactive, AID923 inactive and HSD17B inhib inactive.
Screening CN(C)c1ccc(-c2cncnc2NCc2cccnc2)cc1 returned 4MU fluor inactive, A350 fluor inactive, CRE-bla Fsk inactive, HADH2 inh inactive, AID923 inactive and HSD17B inhib inactive.
`CCOC(=O)c1sc2nc(CC(=O)OC)nc(NCc3ccco3)c2c1C` gave 4MU fluor inactive, A350 fluor inconclusive, CRE-bla Fsk 10µM, HADH2 inh inactive, AID923 inactive and HSD17B inhib 25µM.
